The source of these data is the supplement of paper PMC6555819.

In this assay the test system is VDR:RXRa (NR concentration 270 nM, RXRa partner concentration 90 nM). Put plainly: PBM binding z-score (relative to random genomic background probes); higher = stronger binding; sequences stand for … in GC…GCGATTGACAGCGTAGAATGAAGG
The protocol:
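Protein-binding microarray (Agilent 4x180K custom design, double-stranded 60-nt probes: 5' GC cap, 34-nt variable region, 24-nt constant primer region; full probe sequence given). Purified or IVT nuclear receptor:RXRα heterodimers (3:1 NR:RXRα, mostly 270:90 nM) or homodimers were incubated for 1 h in PBS with 2% milk and no ligand, then detected with Alexa488 antibodies. Fluorescence from o1-orientation probes (~5 replicates averaged) was converted to z-scores against 500 random hg19 background probes. Variable regions are seed direct-repeat (DR0–DR5) sites, all their single-nucleotide variants and half-site ablations.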
TCAAATAGGTAAAAGGTGAAAGTCGGTGTGGTAA registered a PBM binding z-score of 1.79.

In turn, CCGCGGAGGACAGAAGGTCAGAGCTGTCCGCTTT came in with a PBM binding z-score of 0.646.

In turn, AGTCAATGTTCATCTAGGTAACGTAAGATATGCT registered a PBM binding z-score of -0.275.

As for TCATATAGGTGAACAGGTGAAAGTCCGTAAGTTA, the PBM binding z-score was 1.19.

In turn, GGAAAGAGGGCAAGTTGATAGCAGAGTTTGATGG came in with a PBM binding z-score of 1.24.

Regarding ACTCGGAGGACAAAGGTCAGAGATACGCCAGTGA, the PBM binding z-score worked out at 3.38.

As for CCTACTGCGCCAAAAAGGTCATTGATGCCGATAA, the PBM binding z-score was 4.94.

The sequence ATATGTAGGTTAGCTGGGCTCATTCAGACTAGGC registered a PBM binding z-score of -0.0839.

For ATTTCTAGGTAACAAGTTCAGTGAAAGAGAGGAC, the PBM binding z-score stood at 2.56.

The sequence ACTATTTGGTCAGCTGAGGTCACACACAATTCGG gave a PBM binding z-score of 4.64.

The sequence CGAACTAGGTCATTGACTGGACAGTGAATAGTAA registered a PBM binding z-score of 1.68.

For TCTCGGATGACACGAAGGTCAGAGCTTTCCAGAG, the PBM binding z-score amounted to 1.46.

As to TCTGCTAGGTCAACGATGGGCAGCTAATCTGCTA, the PBM binding z-score came to 0.993.

With CGTCCACGGTCAGAGAGGTCAGTGAATGCCGAGT, the PBM binding z-score is 4.97.

GGAACGAGGGCAAAGTGGATAGCATCTGTCGACG displayed a PBM binding z-score of 1.08.

CCGAGTAGGTTATGGTGCATTCAGGCAACGGTGA: the PBM binding z-score was determined as 0.0938.

In turn, TCATATAGGTAAATGATAGGTGAAAGTCCGATCT came in with a PBM binding z-score of 1.15.

In turn, TTATCAAGGTGAAGGTCGTTGATCCCTCTGTAGA gave a PBM binding z-score of 1.55.

Take ACTAGTTGGTCAGCTGAGGTCATACACAATTCGG: the PBM binding z-score worked out at 4.73.

The sequence CCTAGTTCGTCAAGGTCACACACGCTATAGGTAC displayed a PBM binding z-score of 6.46.

In the case of TGAATGAGGTTAAAGATCAGGTAACGTGGCGTCG, the PBM binding z-score is 1.92.

For the sequence ATCGATAGGTCGTGAGGTGAGTATACAGAAAGGC, the PBM binding z-score was determined as 1.08.

With TCTTGTAGATCAAAGGTTAAGATAGCCGAAGCCT, the PBM binding z-score stood at 1.49.

ATCGAAAGGTCGGAGGTGAGTATACCCACCCGAA: the PBM binding z-score is 1.75.

In turn, GCTTGTAGATCAAAGTTAAGAAAGACTAAGCTAA yielded a PBM binding z-score of -0.483.

In the case of TCAGACAGGTGAAGGTAACTCTGGTACGCAGTCG, the PBM binding z-score is 0.577.

The sequence ATCGAAATGTCGAAGGTGAGTATACCCACCCGAA had a PBM binding z-score of -0.0982.

TGATTGAGGTTATAAGATCAGGGAACGTTGCAAA returned a PBM binding z-score of 1.01.

The sequence GCGACTGGGGCAAAGCAGGTTACCATAAGGTTGG gave a PBM binding z-score of 0.149.

Take AATACAGGGTTACTAGGCCAGAGTAGGTACGAAT: the PBM binding z-score turned out to be 0.824.

For CAAACTAGGTCAAGAGGTCAAAGTACGCTTCCCG, the PBM binding z-score was determined as 6.22.

GCTCGGAGGACATGGTCAGAGCTTTGTCCGTAGA had a PBM binding z-score of -0.753.

In the case of ATCTCTAGGCAAAAGTTCAGTGAATCCCGAGGAT, the PBM binding z-score amounted to 0.715.

The sequence CGTCAAAGTTCAAGGTAACGTGACAGAAAGCAGC showed a PBM binding z-score of 3.71.

In the case of CCAGACAGGTGAGAAGGTCACTCAGCCTCGATTA, the PBM binding z-score was determined as 2.66.

Sequence ATCTCTAGGTAAAAGTTCAGTGAATCCCGAGGAT showed a PBM binding z-score of 1.31.

The sequence CCTCGGAGGACAACAGGAGGTCAGCGCTGCCAGA yielded a PBM binding z-score of 2.39.

Turning to TCTCGGAGGACACGAAAGGTCAGAGCGCGACATC, the PBM binding z-score was found to be 3.45.

With CCGATTGGGGCAGAAAGGTTACCATACCATCCGG, the PBM binding z-score came to 0.707.

Sequence ATCTCTAGGTAAGACTCAGTTCAGTGACGAACGC gave a PBM binding z-score of 0.924.
